Where “and” joins values, the source holds several entries; their conditions need not be identical. Identical values can stand only once. Calls of active or inactive are those of the source.
Key:
Albumin (Bos taurus) = Albumin (Bos taurus) (UniProt P02769); experiment: bovine serum albumin binders on microarray, profiling panel, artefact control for SMM control protein annotation, biochemical, small-molecule microarray, Alexa647 label, 635/667 nm fluorescence (AID 1118); details: BSA-A647 binding, fluorescence 635 nm, higher = more signal;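 further: score merges 667 nm emission intensity and signal-to-noise per printed compound spot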
Sequence of Albumin (Bos taurus) (P02769 whole entry, looked up): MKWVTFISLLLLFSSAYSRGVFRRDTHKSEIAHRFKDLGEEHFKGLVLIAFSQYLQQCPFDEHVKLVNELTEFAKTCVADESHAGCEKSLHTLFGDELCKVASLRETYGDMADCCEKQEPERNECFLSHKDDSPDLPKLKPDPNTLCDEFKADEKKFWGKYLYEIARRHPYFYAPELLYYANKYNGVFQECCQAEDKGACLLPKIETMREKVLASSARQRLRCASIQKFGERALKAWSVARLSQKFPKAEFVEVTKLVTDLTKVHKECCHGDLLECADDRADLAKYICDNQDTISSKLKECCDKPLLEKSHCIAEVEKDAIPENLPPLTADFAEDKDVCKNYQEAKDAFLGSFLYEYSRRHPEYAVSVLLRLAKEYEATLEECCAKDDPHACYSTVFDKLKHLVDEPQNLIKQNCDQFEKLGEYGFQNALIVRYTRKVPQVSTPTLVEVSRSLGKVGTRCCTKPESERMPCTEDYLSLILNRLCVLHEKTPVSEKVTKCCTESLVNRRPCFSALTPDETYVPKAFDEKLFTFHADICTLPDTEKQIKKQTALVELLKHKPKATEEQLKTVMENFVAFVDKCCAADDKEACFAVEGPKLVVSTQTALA

[1] = small-molecule microarray binders of probe aXIP, primary screen, biochemical, NeuroSMM set, 635/667 nm fluorescence (AID 1119); details: higher = more signal, called active from +8 up or from −8 down;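 further: probe is the protein aXip251-270 applied at 1 µg/mL to compound-printed slides; binding of probe to printed compounds measured as 667 nm fluorescence plus signal to noise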
[2] = small-molecule binders of probe aNOTCH3, primary screen, biochemical, small-molecule microarray, 635/667 nm fluorescence (AID 1120); details: higher = more signal;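 further: probe is a biotin-tagged antibody raised against NOTCH3 rather than NOTCH3 protein; score merges spot fluorescence near 667 nm with spot signal to noise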
[3] = small-molecule binders of probe aNOTCH2, primary screen, biochemical, small-molecule microarray, 635/667 nm fluorescence (AID 1121); details: higher = more signal;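 further: score merges feature fluorescence read at 667 nm with its signal to noise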
[4] = biological target: Carbonic anhydrase 2 (Homo sapiens) (UniProt P00918); experiment: CAII small-molecule binders, profiling panel, biochemical, small-molecule microarray, Alexa647-labelled CAII (AID 1122); details: CAII-A647 binding fluorescence, higher = more signal
[5] = COS7 lysate on small-molecule microarray, probe aHis, 635 nm (AID 1123); details: COS7 cell lysate, fluorescence, higher = more signal;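 further: z-score combines 667nm fluorescence intensity with signal-to-noise per printed compound spot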
[6] = compound binding in COS7 lysate, probe aLAP1, primary screen, cell lysate, small-molecule microarray (AID 1124); details: probe aLAP1, fluorescence, higher = more signal;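 further: lysate comes from COS7 cells expressing LAP1 and is applied at 0.3 µg/mL; score merges spot fluorescence near 667 nm with signal-to-noise over triplicate slides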
Sam68 (KHDRBS1) = experiment: Sam68 small-molecule binders, primary screen, biochemical, small-molecule microarray, 635 nm fluorescence (AID 1125); details: small-molecule microarray binding, higher = more signal;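 further: score merges 667 nm channel intensity with signal to noise over triplicate slides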
[7] = test system: Chordin-like protein 2 (CHRDL2); experiment: CHRDL2 small-molecule binders, primary screen, biochemical, small-molecule microarray, 635 nm fluorescence (AID 1126); details: small-molecule microarray binding, fluorescence 635 nm; higher = more signal;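 further: printed compound slides probed with Chrdl2 protein at 4 µg/mL for 1 h at 4 C; score merges 667 nm emission intensity with signal to noise over three replicate slides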
[8] = biological target: Concanavalin-A (Canavalia ensiformis) (UniProt P02866); experiment: ConA small-molecule binders, primary screen, artefact control for SMM control protein annotation, biochemical, small-molecule microarray, Alexa647 label, 635 nm (AID 1127); details: ConA-A647 binding fluorescence, higher = more signal;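 further: z combines 667 nm emission intensity with signal-to-noise across three replicate slides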
Sequence of Concanavalin-A (Canavalia ensiformis) (P02866 whole entry, looked up): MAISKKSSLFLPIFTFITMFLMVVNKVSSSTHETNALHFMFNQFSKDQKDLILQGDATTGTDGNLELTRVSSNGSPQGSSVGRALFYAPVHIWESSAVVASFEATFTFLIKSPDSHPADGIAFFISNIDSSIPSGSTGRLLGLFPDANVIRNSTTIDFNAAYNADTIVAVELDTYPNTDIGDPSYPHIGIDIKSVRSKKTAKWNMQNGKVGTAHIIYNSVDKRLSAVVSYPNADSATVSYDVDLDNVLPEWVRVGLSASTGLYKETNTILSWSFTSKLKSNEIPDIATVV

Compound | composite z-score (Albumin (Bos taurus)) | composite Z-score [1] | composite z-score [2] | composite z-score [3] | composite z-score [4] | composite z-score [5] | composite z-score [6] | composite z-score (Sam68 (KHDRBS1)) | composite z-score [7] | composite z-score [8]
C[C@@H]1CC[C@H]2C(=O)N3[C@@H](CC[C@@H](C)[C@@H]3c3ccc(-c4ccco4)cc3)C(=O)N2[C@H]1c1ccc(-c2ccco2)cc1 | 0.346 and -0.391 | 0.705 (inactive) and 1.24 (inactive) | 0.116 and 0.385 | 0.0079 and 0.0312 | 0.688 and 0.645 | 1.12 and 0.0336 | 0.412 and -0.258 | 1.3 and 1.1 | 1.05 and 1.57 | 1.11 and 1.16
CC(C)=CCCC(C)=CCON=C1C[C@@H](O)[C@@H](O)[C@@H]2[C@@H]3C(=O)N([C@@H](C)c4ccccc4)C(=O)[C@@H]3CC[C@H]12 | 0.799 | -0.501 (inactive) | -0.0048 | 0.296 | 0.206 | 1.37 | 0.308 | 1.12 | 1.03 | 0.0996
CCCCN1CC=CC23O[C@@H]4C=CCCOC(=O)C4[C@H]2C(=O)N(C(C)CO)[C@@H]3C1=O (stereo not given in full) | -0.12 and -0.441 | -0.238 (inactive) and -0.166 (inactive) | -0.222 and -0.0647 | -0.21 and -0.147 | 0.837 and 0.777 | 0.462 and 0.472 | 0.216 and 0.436 | 0.206 and -0.0241 | 0.375 and -0.0584 | -1.63 and 0.0212
C=CCN(CCCCC)C(=O)C1N(CCOCCO)C(=O)C2C(C(=O)O)C3C=CC21O3 (stereo not given) | 0.92 and -1.47 | 2.54 (inactive) and -0.487 (inactive) | -0.496 and -0.461 | -0.195 and -0.189 | 0.853 and 0.794 | -0.568 and 0.294 | -0.615 and 1.6 | -3.26 and -1 | -2.12 and -3.36 | -1.88 and -1.67
CO[C@H]1COC(=O)CC=C[C@@H](C)COC(=O)[C@@H](OCc2ccccc2)C=C[C@@H]1C | -0.853 | 0.528 (inactive) | -0.307 | -0.179 | -0.297 | -0.173 | 0.106 | -0.239 | 1.23 | -1.64
COC(=O)C1=C(C)N(Cc2ccccc2)[C@]23O[C@](C(=O)OC)(C(=O)N2[C@@H]1c1ccccc1)[C@H]1C(=O)N(C)C(=O)[C@H]13 | 0.899 and 0.489 | -0.0443 (inactive) and 0.0886 (inactive) | -0.212 and 0.0751 | -0.116 and -0.148 | 0.354 and 0.309 | 0.909 and 0.901 | 0.262 and -0.0393 | 1.19 and 0.0927 | 0.0101 and 0.385 | 1.08 and -0.174
CC(=O)OC[C@H]1O[C@H](C#CC(C)(C)C)C=C[C@@H]1OC(C)=O | 0.895 | -0.0921 (inactive) | 0.116 | -0.0649 | 0.813 | 1.6 | 0.164 | 1.22 | 0.411 | 1.09
C=CCN(C(=O)C1N(CCOCCO)C(=O)C2C(C(=O)O)C3C=CC21O3)C(C)(C)C (stereo not given) | 0.106 and -0.502 | 0.519 (inactive) and -0.158 (inactive) | -0.465 and -0.469 | -0.116 and -0.153 | -0.115 and -0.524 | -0.717 and -1.47 | -0.882 and -0.478 | -1.29 and -0.941 | -3.33 and -1.51 | -0.455 and -0.884
